Sampled rows, rich in hits. Any-hit rate of the full collection: about 3.5%.
BoNT F protease: BoNT/F light chain protease inhibitors, primary screen, biochemical, flow cytometry, MLPCN library; 360,000 tested, 0.22% active; Botulinum neurotoxin type F light chain protease (Clostridium botulinum); inhibition, % at 10 µM; AID 588497, 2011; Multiplex microsphere protease cleavage assay; in the data active = inhibition above about 35%, passing the limit was not always enough; inconclusive = no clear call, values can overlap the other calls; also: plate controls were buffer without enzyme for full effect and enzyme alone for no effect
Autofluor counter: flagged as autofluorescent in microsphere protease counterscreen | compound autofluorescence counterscreen, microsphere flow cytometry; active compounds read high | fluorescence intensity (concentration not given with the values) | 360,000 tested, 3.1% active | AID 624483; in the data active = fluorescence intensity above about 16000; inconclusive = no clear call, values can overlap the other calls
Anthrax LF prot: Bacillus anthracis LF protease inhibitors, primary screen, biochemical, multiplex microsphere, MLPCN library; Lethal factor (Bacillus anthracis), P15917; inhibition, % at 10 µM; multiplex microsphere protease cleavage assay; 360,000 tested, 0.12% active; also: plate controls were buffer without enzyme for full effect and enzyme alone for no effect
Target sequence (P15917 whole entry, looked up): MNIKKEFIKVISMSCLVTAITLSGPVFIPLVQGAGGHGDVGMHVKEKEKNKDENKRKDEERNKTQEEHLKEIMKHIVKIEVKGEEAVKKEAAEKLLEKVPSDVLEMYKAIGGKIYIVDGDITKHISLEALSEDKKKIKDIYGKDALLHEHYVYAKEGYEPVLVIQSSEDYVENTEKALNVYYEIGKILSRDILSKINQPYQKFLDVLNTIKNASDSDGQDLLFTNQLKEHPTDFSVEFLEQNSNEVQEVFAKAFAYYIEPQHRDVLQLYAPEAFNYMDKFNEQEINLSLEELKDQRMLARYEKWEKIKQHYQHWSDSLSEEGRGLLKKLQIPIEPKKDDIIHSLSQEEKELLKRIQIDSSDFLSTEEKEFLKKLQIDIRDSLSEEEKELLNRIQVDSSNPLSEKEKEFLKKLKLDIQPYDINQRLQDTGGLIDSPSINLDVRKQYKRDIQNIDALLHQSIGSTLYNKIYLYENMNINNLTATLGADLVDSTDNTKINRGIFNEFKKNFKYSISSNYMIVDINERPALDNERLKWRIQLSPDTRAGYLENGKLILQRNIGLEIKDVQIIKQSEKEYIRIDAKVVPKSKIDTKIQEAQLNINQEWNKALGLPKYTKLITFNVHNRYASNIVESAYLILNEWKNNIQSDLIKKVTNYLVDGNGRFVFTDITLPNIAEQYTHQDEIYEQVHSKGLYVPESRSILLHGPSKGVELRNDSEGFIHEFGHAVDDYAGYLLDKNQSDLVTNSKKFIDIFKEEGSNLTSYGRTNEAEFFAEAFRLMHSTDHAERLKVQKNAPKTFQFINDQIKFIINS
BJeLR lethal: MLPCN primary cell-based screen for lethality selective to Ras in HRASV12 cells; inhibition, % (no concentration beside the values); BJeLR (HRASV12) viability, CellTiter-Glo ATP luminescence, 48 h; 300,000 tested, 0.17% active; in the data active = inhibition above about 50%; inconclusive = no clear call, values can overlap the other calls
BoNT-A LC inh2: BoNT/A light chain protease inhibitors, primary screen, biochemical, flow cytometry, MLPCN library; multiplex microsphere protease substrate cleavage; Botulinum neurotoxin type A light chain protease (Clostridium botulinum A str. ATCC 3502); AID 588499, 2011; inhibition, % at 10 µM; 360,000 tested, 0.17% active; also: plate controls were buffer without enzyme for full effect and enzyme alone for no effect
* marks the source's active call; other numbers are inactive results; ? = inconclusive; · = no result shown. Rule as the data show it, unless noted: active = inhibition above about 30%; inconclusive = no clear call, values can overlap the other calls; inactive = below that.

SMILES | BoNT F protease | Autofluor counter | Anthrax LF prot | BJeLR lethal | BoNT-A LC inh2
Cn1c(=O)oc2cc(S(=O)(=O)Nc3cccc(C(=O)O)c3)ccc21 | -3.9 | 19703* | -5.2 | · | -0.3
CCOC(=O)c1ccccc1NC(=O)CSc1nnc(Cc2cccn2C)n1-c1ccc(F)cc1 | -0.5 | 23284* | -5.8 | -3.6 | 0.8
Cc1ccc2[nH]cc(C(=O)CN3CCN(c4ccccn4)CC3)c2c1 | 0.2 | 3676 | -1.1 | -6.7 | 1.4
Cc1ccc(S(=O)(=O)NCCC(=O)NCc2ccccc2)cc1 | 3.6 | 21858* | -7.2 | -0.2 | 3.8
Fc1ccc(-c2cc(C(F)(F)F)nc(-n3cncn3)n2)cc1 | -3.5 | 21601* | 0.4 | 1.8 | -3.4
OCC1OC(n2cnc3c(NCc4ccccc4O)ncnc32)C(O)C1O (configuration not stated) | -6.4 | 3705 | -4.6 | · | 0.4
O=C(Nc1ccccc1N1CCCCC1)c1ccc(N2C(=O)c3ccccc3C2=O)cc1 | -1.3 | 16910* | -1.6 | -6.1 | 0.4
COc1ccccc1N1CCN(C(=O)Cc2cccs2)CC1 | -1.2 | 22449* | -1.4 | -1.5 | ?
COc1ccc(C(=O)N2CCN(c3nnnn3-c3ccccc3)CC2)cc1OC | -0.8 | 23177* | -1.4 | -8.2 | -0.3
CC(Sc1nnc(C2CC2)n1C1CC1)C(=O)Nc1cccc(S(=O)(=O)N2CCOCC2)c1 (configuration not stated) | -3.1 | 4059 | 0.0 | · | 0.0
Cc1oc(-c2ccc3c(c2)OCCO3)cc1C(=O)NC(Cc1ccccc1)C(=O)O (configuration not stated) | -14.3 | 3841 | -0.5 | -3.1 | -2.3
O=C(C1CCC1)N1CCN(c2ccc(Cl)cc2)CC1 | -9.7 | 3058 | 2.4 | 4.2 | -3.5
CCN1CCN(C(=O)c2ccc3c(c2)S(=O)(=O)c2ccccc2C3=O)CC1 | -4.3 | 3914 | -2.9 | 2.4 | 0.0
O=C(COC(=O)c1ccccc1C(=O)c1ccc(Cl)c([N+](=O)[O-])c1)NC1CCCCCC1 | -1.4 | 23481* | 0.0 | 0.9 | -0.6
O=C1C(Sc2ccccc2)=C[C@@]2(O)CC[C@@H](O)[C@]1(Sc1ccccc1)[C@H]2O | -3.9 | 6223 | -7.0 | · | 0.2
COc1ccccc1CCNC(=O)c1ccc(C)o1 | -1.7 | 21801* | -0.7 | 0.2 | ?
NC(Cc1ccccc1)c1csc(Nc2nccc(C(F)(F)F)n2)n1 (configuration not stated) | -14.6 | 3695 | -7.2 | · | 0.7
O=C(Nc1cc(Cl)cc(Cl)c1)N1CCCC1 | -4.2 | 4869 | -11.2 | 4.5 | -2.0
CC(C)NC(=O)c1ccc(-c2cccc(C(F)(F)F)c2)o1 | -3.5 | 3254 | -8.5 | -6.1 | -0.2
CCC(C)OC(=O)C1=C(C)NC(=O)NC1c1ccc(F)cc1 (configuration not stated) | -5.5 | 10770 | 0.3 | 5.2 | -0.6
CC1Cc2cc(/C(O)=C3/C(=O)C(=O)N(CCN4CCOCC4)C3c3ccc(N(C)C)cc3)ccc2O1 (configuration not stated) | 6.0 | 5068 | 1.1 | 8.5 | -0.1
Cc1cccc[n+]1CC(=O)Nc1ccccc1 | 36.7* | 4187 | 15.1 | 16.1 | 0.9
C#CCn1c2ccccc2c2nc3ccccc3nc21 | ? | 3862 | -7.1 | 3.0 | -7.1
CC1CCC(NC(=O)c2nn(C)c3c2CSc2ccccc2-3)CC1 (configuration not stated) | 1.9 | 5585 | -1.8 | 6.1 | 0.1
CCCc1nn(C)c2c1C(c1cccnc1)C(C#N)=C(N)O2 (configuration not stated) | -5.8 | 23902* | -2.0 | 2.4 | -2.7
SMILES | BoNT F protease | Autofluor counter | Anthrax LF prot | BJeLR lethal | BoNT-A LC inh2
Clc1ccccc1OCCn1ccnc1 | 3.1 | 20725* | 1.8 | 10.1 | -0.3
COc1cc(/C=N/NC(=O)c2nnn(-c3nonc3N)c2C)ccc1OCc1ccc(Cl)cc1 | -3.2 | 3391 | -1.1 | · | 0.0
CCCOc1ccc(C2C(=O)N(C3CCCCC3)CC(=O)N2CCCOCC)cc1OC (configuration not stated) | -1.0 | 22919* | -4.2 | · | 1.4
COc1ccc(OC)c(NC(=O)C(=O)NNC(=O)COc2ccc(Br)cc2C)c1 | -1.8 | 4461 | 3.4 | 0.6 | -1.1
COc1ccc(-c2cc(O)cc(O)c2)cc1 | -3.0 | 16572* | -3.9 | 0.9 | -1.7
C[C@@H]1CN([C@@H](C)CO)C(=O)CCCn2nncc2CO[C@@H]1CN(C)S(=O)(=O)c1ccc(Oc2ccccc2)nc1 | -1.3 | 3227 | 3.9 | · | 0.2
CCC(=O)Nn1c(C2CCC2)nc2ccccc2c1=O | -13.5 | 4074 | 10.6 | -2.4 | -1.1
Cc1ccc(NC(=O)c2ccc(C#CC3(O)CCCCC3)cc2)cc1C | 0.8 | 22190* | -6.6 | 4.3 | 1.4
Cc1ccc(-n2c3c(cc(C(=O)O)c2=O)C(=O)CC(C)(C)C3)cc1 | 9.7 | 2929 | -3.1 | -4.0 | 1.5
CCc1nc2oc3ccccc3c(=O)c2c(=O)n1-c1ccccc1 | 3.0 | 16529* | 0.5 | · | 0.2
COc1ccccc1NC(=O)CSc1nnc(-c2ccco2)n1N | 6.8 | 4144 | -1.9 | -1.6 | 1.0
Nc1nnnn1/N=C/c1ccccc1OCc1ccc(Cl)cc1 | -2.6 | 4439 | -3.3 | 0.6 | -1.0
O=c1ncn(-c2ccccc2C(F)(F)F)c2ncccc12 | -8.4 | 3884 | -2.1 | 3.0 | -2.7
c1nc(N2CCCCCC2)c2[nH]cnc2n1 | -0.5 | 5711 | 3.6 | 5.1 | -0.5
Cc1c(C(=O)N2CCN(c3ccccc3)CC2)sc2ncnc(N3CCC(C)CC3)c12 | · | · | · | -11.4 | ·
Cc1ccc(C)n1Cc1ccc(C(=O)O)cc1 | 2.7 | 24761* | -2.3 | · | -4.3
COc1ccc(NC(=S)NCc2ccccc2Cl)c(OC)c1 | -32.7 | 3290 | -26.5 | -4.3 | 5.7
O=C(Cn1c(=S)[nH]c2ccccc2c1=O)N1CCC2(CC1)OCCO2 | -7.2 | 24695* | -3.6 | · | -4.3
COc1ccccc1C(=O)NCCCNC(=O)c1ccccn1 | -4.9 | 3070 | 15.2 | 0.4 | -2.0
Cc1ccnc(NC2c3ccccc3C(=O)N2Cc2ccccc2Cl)c1 (configuration not stated) | -5.5 | 5052 | -3.3 | 2.2 | 0.3
O=C(NCc1ccc(F)cc1)c1cc(C2CCCN(C(=O)C3CCCCC3)C2)on1 (configuration not stated) | -4.2 | 3469 | 5.3 | · | -0.1
S=C(NN=Cc1ccccn1)N(Cc1ccccn1)Cc1ccccn1 | 16.7 | 3814 | 21.0 | · | 12.2
CCOC(=O)CSc1nc2c(sc(=S)n2-c2ccccc2OC)c(=O)n1-c1ccccc1OC | -0.9 | 3212 | -8.9 | -2.8 | -3.4
Cc1cccc(-n2ncc3c(N4CCCc5ccccc54)ncnc32)c1 | -0.2 | 20241* | -6.4 | -6.9 | 0.9

Screening data deposited in PubChem by several laboratories.
